Many of the other results were omitted from the sample, so hits are more common in it than they were.
FBPA Giardia inh = inhibitors of Giardia lamblia fructose-1,6-bisphosphate aldolase. A8B2U2. purified Giardia FBPA. Potency, µM (titrated, usually from 59.6 µM), actives largely listed as inhibitors. actives 0.71% (n = 290,000); also: nearly all actives have a fitted effect of over 55% in size
Target sequence (A8B2U2 whole entry, looked up): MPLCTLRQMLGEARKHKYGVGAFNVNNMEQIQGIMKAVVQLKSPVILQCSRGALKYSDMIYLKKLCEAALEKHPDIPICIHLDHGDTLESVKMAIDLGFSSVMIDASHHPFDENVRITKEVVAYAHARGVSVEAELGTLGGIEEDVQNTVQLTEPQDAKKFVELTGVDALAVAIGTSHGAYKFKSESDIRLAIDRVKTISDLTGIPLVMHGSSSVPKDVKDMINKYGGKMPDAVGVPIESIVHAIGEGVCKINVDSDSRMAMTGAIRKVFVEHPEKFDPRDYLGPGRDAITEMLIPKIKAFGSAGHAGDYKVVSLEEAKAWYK
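40 nM FBPA preincubated 10 min at RT with compound (up to 57.5 uM final), then substrate plus GAPDH/TPI/NAD/arsenate coupling and diaphorase/resazurin added. Fluorescence read after 20 min at RT, 525/598 nm.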
Shiga toxin inh = inhibitors of Shiga toxin in Vero cells | inhibition, % at 38.7 µM | actives 9.2% (n = 290,000) | AID 2315 | Vero cells, Shiga toxin protein synthesis inhibition reporter; in the data active = inhibition mostly above about 28%, no sharp cut-off; inactive = mostly below about 43%
LmPK inhibitor = LmPK (Leishmania mexicana) enzyme inhibition; purified LmPK, Kinase-Glo ATP luminescence, 1 h; Potency, µM (highest dose often 57.5 µM), usual class: inhibitors; actives 0.37% (n = 290,000)
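In 50 mM imidazole pH 7.2 with 7 mM MgCl2, LmPK (0.1 nM) turned over PEP (0.5 mM) and ADP (0.1 mM) for 1 h at room temperature. Luciferase read-out of ATP.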
RE007 growth inh = less growth of the S. pombe RE007 Vpr strain; S. pombe RE007 Vpr strain, BacTiter-Glo ATP luminescence, 24 h; Potency, µM (top dose mostly 92.2 µM), actives largely listed as inhibitors; actives 0.21% (n = 360,000); active = well fitted falling curve with a large enough effect; inconclusive = small, poorly fitted or top-dose-only effect; inactive = no such curve, though single readings can be large or run the other way; also: nearly all actives have a fitted effect of over 50% in size
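Fission yeast strain RE007, carrying one chromosomally integrated HIV-1 vpr copy, was seeded at OD 0.01 in PMG+AL medium with 23 nL pinned compound. After 24 h at 30 °C and 99% humidity, viability was read by BacTiter-Glo luminescence.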
CHX counter-1 = counter-screen hit for Shiga toxin inhibitors, cycloheximide | cell reporter, cycloheximide protein synthesis inhibition counterscreen | max response, % | AID 2314 | actives 12% (n = 300,000); in the data active = max response mostly above about 13%, no sharp cut-off; inactive = mostly below about 14%; also: read at 38.3 µM for the half of the compounds with a filed dose
Tb PYK inh = inhibitors of Trypanosoma brucei pyruvate kinase; TbPYK enzyme, Kinase-Glo Plus ATP luminescence, 45 min; Potency, µM (top dose mostly 76.8 µM), usual class: inhibitors; actives 0.12% (n = 410,000); AID 624173; also: nearly all actives have a fitted effect of over 50% in size
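Readout: single end-point luminescence (Kinase-Glo Plus, 10 min). Reaction conditions were TbPYK/substrate plus 130 uM ADP, 45 min at RT, pH 7.2 TEA buffer. No-enzyme wells served as controls, and data were normalized before concentration-response fitting.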
CHX counter-2 = protein synthesis counter-screen activity for Shiga toxin hits; shares compounds with Shiga toxin inh; Cycloheximide counterscreen, protein synthesis reporter, Shiga toxin assay; Potency, µM (series often up to 38.3 µM), usual class: activators; actives 3% (n = 510); calls by dose curve
Each line names hits and unclear results; the compound was inactive in the other large screens (follow-up assays come after a bar, where shown). Unless noted, calls follow the shape of the dose curve; as a rule, active = well fitted curve in the direction sought with a large enough effect; inconclusive = small, poorly fitted or top-dose-only effect, or another doubt; inactive = no such curve, though single readings can be large; an effect the other way counts as inactive or inconclusive.

Cc1nn(C(C)C(=O)NC2CC2)c(=O)c2nn(-c3ccccc3)c(C)c12 (stereo not given)	none (no result: FBPA Giardia inh)
COc1ccc(-c2nc3cnc(N4CCOCC4)nc3n(CCc3ccccc3)c2=O)cc1	none (no result: Shiga toxin inh, LmPK inhibitor, RE007 growth inh, CHX counter-1, Tb PYK inh)
Cc1nn(C(C)C(=O)NC2CCC(C)CC2)c(=O)c2nn(-c3ccccc3)c(C)c12 (stereo not given)	Shiga toxin inh 31 (no result: FBPA Giardia inh) | CHX counter-2 inconclusive
Cc1ccc(N(CC(=O)NCc2ccco2)C(=O)CCC(=O)Nc2nccs2)c(C)c1	Shiga toxin inh 27 | CHX counter-2 inactive
O=C(O)CSc1nc2c(cnn2-c2ccccc2)c(=O)n1-c1ccc(Br)cc1	none
COc1ccc(/C=C/c2nnc(NC(=O)CSc3ccc(Cl)cc3)s2)cc1	Shiga toxin inh 37 | CHX counter-2 inconclusive
Cc1cc(C(=O)CS(=O)(=O)c2ccc(F)cc2)cc(C)c1O	Shiga toxin inh 34 | CHX counter-2 inconclusive
CC(=O)N1CCc2cc(Br)cc(S(=O)(=O)CCC(=O)Nc3ccc(C)cc3Cl)c21	none (no result: FBPA Giardia inh, Shiga toxin inh, LmPK inhibitor, RE007 growth inh, CHX counter-1)
COCC(=O)N1CCC2(CC1)CN(c1ccc(-c3ccccc3)cc1)C2	none (no result: Shiga toxin inh, LmPK inhibitor, RE007 growth inh, CHX counter-1)
COc1ccc(CNC(=O)CN(c2cc(C(F)(F)F)ccc2Cl)S(C)(=O)=O)cc1	none (no result: FBPA Giardia inh, Shiga toxin inh, LmPK inhibitor, RE007 growth inh, CHX counter-1)
CCn1c2ccccc2c2cc(NC(=O)c3cccc([N+](=O)[O-])c3)ccc21	Shiga toxin inh 61 | CHX counter-2 inactive
O=C(NC1CCCCC1)c1cccc(S(=O)(=O)N2CCCCC2)c1	Shiga toxin inh 71 | CHX counter-2 inactive
COc1ccc(C(=O)CSc2nnc(C(CO)NC(=O)c3ccc(OC)cc3)n2C)cc1 (stereo not given)	Shiga toxin inh 64 | CHX counter-2 inactive
COc1cccc(/C=C/C(=O)c2cccc([N+](=O)[O-])c2)c1OC	Shiga toxin inh 60 | CHX counter-2 inactive
CCc1ccc(NC(=O)c2cnc(N3CCN(c4ccccn4)CC3)c3ccccc23)cc1	Shiga toxin inh 50 | CHX counter-2 inactive
CCOC(=O)Cc1csc(NC(=O)CSc2ncnc3c2cnn3-c2ccc(OC)cc2)n1	Shiga toxin inh 81 | CHX counter-2 inconclusive
O=C(c1ccc([N+](=O)[O-])cc1)N(Cc1ccco1)c1ccccn1	none (no result: FBPA Giardia inh, Shiga toxin inh, LmPK inhibitor, RE007 growth inh, CHX counter-1)
COc1ccc(-c2nnn(CC(=O)N(Cc3ccco3)C(C(=O)NCC3CCCO3)c3ccco3)n2)cc1 (stereo not given)	none
Cc1ccc(C(=O)OCC(=O)Nc2ccc(C)c(S(=O)(=O)N3CCCCC3)c2)o1	none (no result: FBPA Giardia inh, Shiga toxin inh, LmPK inhibitor, CHX counter-1)
CC(=O)Nc1cccc(NC(=O)c2ccco2)c1	none (no result: Tb PYK inh)
CC(=O)OCCNC(=O)c1cc2ccccc2oc1=O	none
CC(C)C(=O)SCCCCCCC(=O)Nc1nc(-c2ccccc2)cs1	Shiga toxin inh 16 (no result: LmPK inhibitor, RE007 growth inh, Tb PYK inh) | CHX counter-2 inactive
O=C(CCN1C(=O)c2cccc3cccc(c23)C1=O)NC1CCS(=O)(=O)C1 (stereo not given)	Shiga toxin inh 75 | CHX counter-2 inactive
Cc1cc(C)nc(SCc2nc3ccccc3n2C)n1	Shiga toxin inh 41 | CHX counter-2 inactive
COC(c1ccccc1)c1nnc(CCC(=O)NCc2ccc3ncccc3c2)o1 (stereo not given)	none
CC(=O)Cc1nsc(NC(=O)c2ccc(-c3ccccc3Cl)o2)n1	none
CCOC(=O)c1c(S(=O)(=O)N2CCCC(C(=O)NCc3cccc(OC)c3)C2)c(C)n(C)c1C (stereo not given)	none (no result: FBPA Giardia inh, Shiga toxin inh, LmPK inhibitor, RE007 growth inh, CHX counter-1)
CN(C)S(=O)(=O)c1ccc(C(=O)Nc2ccc(CN3CCCC3)cc2)cc1	FBPA Giardia inh inconclusive, Shiga toxin inh 51 | CHX counter-2 inactive
CC(C)(C)NC(=O)c1ccc(COc2ccccc2Br)o1	Shiga toxin inh 34 | CHX counter-2 inactive
CCOC(=O)C1=C(C)NC(C)=C(C(=O)OCC)C1c1ccccc1C=CC(=O)OC(C)(C)C	none (no result: FBPA Giardia inh, Shiga toxin inh, LmPK inhibitor, RE007 growth inh, CHX counter-1)
O=C(Nc1cccn2ncnc12)C(F)(F)F	none
O=C(O)Cn1nnc(-c2ccc(OCc3ccccc3Cl)cc2)n1	Shiga toxin inh 40 | CHX counter-2 inactive
CN1C(=O)C(N=Nc2ccccc2C(=O)O)N(C)C1=S (stereo not given)	none
COc1cccc(/C=C/C(=O)c2cccc([N+](=O)[O-])c2)c1	Shiga toxin inh 51 | CHX counter-2 inactive
Cc1cc(C)cc(-n2ccn(CC(=O)Nc3cc(C)ccc3C)c(=O)c2=O)c1	none (no result: FBPA Giardia inh, Shiga toxin inh, LmPK inhibitor, RE007 growth inh, CHX counter-1)
Cc1nnc(NC(=O)CSc2ccc(-c3ccc(Cl)cc3)nn2)s1	Shiga toxin inh 30 | CHX counter-2 inactive
CCN(CC)CC(=O)Nc1ccc(-c2nc3cc(NC(=O)CN(CC)CC)ccc3o2)cc1	Shiga toxin inh 81 | CHX counter-2 inactive
